PubChem BioAssay (Tox21)
Several values for one entry are separate records, joined by “and”; a condition that tells them apart may be missing. Equal entries are not always repeated. Records with an inconclusive call do not appear. Entries that show only a call come without a potency. Activity calls are given as the source filed them. The call rests on the fitted dose curve; in most records, active means well fitted cell-killing curve with a large enough effect in the repeat runs; inconclusive means weak or mixed curves; inactive means flat fitted curve, though single readings scatter.

Test: qHTS RealTime-Glo MT Cell Viability Assay in HepG2 cells - 16 hour (AID 1224885); further: nearly all actives have a fitted effect of over 50% in size
Conditions: RealTime-Glo luminescence; series mostly up to 76.8 µM
Description: U.S. Tox21 Program National Center for Advancing Translational Sciences [NCATS] NIH Chemical Genomics Center [NCGC] U.S. Environmental Protection Agency [EPA] National Institutes of Environmental Health Sciences [NIEHS] National Toxicology Program [NTP] U.S. Food and Drug Administration [FDA] Tox21 Assay Overview: Measure of cell viability is critical in the cell-base assay. Analysis of cell viability is necessary for the characterization of cell responses to cytotoxic drugs and environmental stress. A RealTime-Glo MT Cell Viability Assay to monitor cell viability in real time of continues cell culture during 40 hours of compound treatment was used to screen Tox21 10K library compounds in HepG2 cells. The RealTime-Glo MT Cell Viability Assay is a nonlytic, homogeneous, bioluminescent method to measure cell viability in real time using a simple, plate-based method. The assay involves adding NanoLuc luciferase and a cell-permeant prosubstrate to cells in culture. Viable cells reduce the proprietary prosubstrate to generate a substrate for NanoLuc luciferase. This substrate diffuses from cells into the surrounding culture medium, where it is rapidly used by the NanoLuc Enzyme to produce a luminescent signal. The signal correlates with the number of viable cells, making the assay well suited for cytotoxicity studies.
Tox21 Assay Protocol Summary: The mixture of HepG2 cell suspension and reagents were dispensed at 600cells/6 ul/well in 1536-well tissue culture treated black solid bottom plates using a Multidrop dispenser. After the assay plates were incubated at a 37 C/5% CO2 incubator for 5 hours, 23 nL of compounds dissolved in DMSO, positive and negative controls was transferred to the assay plate by a pintool work station. The plates were incubated at 37 C for 40 hours. The luminescence intensity were measured at 0h, 8h, 16h, 24h, 32h and 40h time points using ViewLux plate reader during compound treatment.
Potency means the concentration at half of the fitted maximal effect.

Question: Which Potency does the source give for `O=P(O)(O)CCCl` here?
Answer: inactive

Question: With `Nc1ccncc1` as the compound, how does the Potency read?
Answer: inactive

Question: For `Nc1ccc(-c2ccc(N)c(N)c2)cc1N`, which Potency is on record?
Answer: inactive

Question: With `C=C(C)[C@H]1Cc2c(ccc3c2O[C@@H]2COc4cc(OC)c(OC)cc4[C@@H]2C3=O)O1` as the compound, how does the Potency read?
Answer: 31.3 µM (active) and 27.5 µM (active)

Question: For `CCOC(=S)S`, which Potency is on record?
Answer: inactive

Question: Which Potency does the source give for `CCC(C)c1ccc(O)cc1` (stereo not given) here?
Answer: inactive

Question: Which Potency does the source give for `C=C(C)C(=O)OCC1CO1` (stereo not given) here?
Answer: inactive

Question: For `CCc1cccc(CC)c1N(COC)C(=O)CCl`, which Potency is on record?
Answer: inactive

Question: Which Potency does the source give for `N#Cc1cc(Br)c(O)c(Br)c1` here?
Answer: inactive

Question: For `Cc1ccccc1[N+](=O)[O-]`, which Potency is on record?
Answer: inactive

Question: For `CC(C)NC(C)C`, which Potency is on record?
Answer: inactive

Question: With `CCOCN(C(=O)CCl)c1c(C)cccc1CC` as the compound, how does the Potency read?
Answer: inactive

Question: Which Potency does the source give for `c1ccc(N=Nc2ccccc2)cc1` here?
Answer: inactive

Question: Which Potency does the source give for `CCCCCCCCCCCOC(=O)c1ccccc1C(=O)OCCCCCCCCCCC` here?
Answer: inactive

Question: Which Potency does the source give for `N#CC(Br)Br` here?
Answer: inactive

Question: With `CC(C)(C)c1ccccc1O` as the compound, how does the Potency read?
Answer: inactive

Question: Which Potency does the source give for `CCN(N=O)C(N)=O` here?
Answer: inactive

Question: Which Potency does the source give for `CCCCNC(=O)n1c(NC(=O)OC)nc2ccccc21` here?
Answer: inactive

Question: With `NCc1cccnc1` as the compound, how does the Potency read?
Answer: inactive

Question: For `ClC1C(Cl)C(Cl)C(Cl)C(Cl)C1Cl` (stereo not given), which Potency is on record?
Answer: inactive

Question: For `Cc1c(COC(=O)[C@@H]2[C@H](/C=C(\Cl)C(F)(F)F)C2(C)C)cccc1-c1ccccc1`, which Potency is on record?
Answer: inactive

Question: With `CCC(C)c1cc([N+](=O)[O-])cc([N+](=O)[O-])c1O` (stereo not given) as the compound, how does the Potency read?
Answer: inactive

Question: Which Potency does the source give for `CCOc1cc(Oc2ccc(C(F)(F)F)cc2Cl)ccc1[N+](=O)[O-]` here?
Answer: inactive

Question: Which Potency does the source give for `N[C@@H](Cc1ccc(N(CCCl)CCCl)cc1)C(=O)O` here?
Answer: inactive

Question: Which Potency does the source give for `CC(C)Oc1cc(-n2nc(C(C)(C)C)oc2=O)c(Cl)cc1Cl` here?
Answer: inactive

Question: For `Nc1cccnc1`, which Potency is on record?
Answer: inactive

Question: For `c1ccc(-c2cccc(-c3ccccc3)c2)cc1`, which Potency is on record?
Answer: inactive

Question: Which Potency does the source give for `COc1ccc(C=O)cc1` here?
Answer: inactive

Question: Which Potency does the source give for `O=c1oc2ccccc2c(O)c1C(CC(O)c1ccc(-c2ccc(Br)cc2)cc1)c1ccccc1` (stereo not given) here?
Answer: inactive

Question: Which Potency does the source give for `O=C(O)C(F)(F)C(F)(F)C(F)(F)C(F)(F)C(F)(F)C(F)(F)C(F)(F)F` here?
Answer: inactive

Question: With `O=C(O)CC[N+](=O)[O-]` as the compound, how does the Potency read?
Answer: inactive

Question: For `C[C@]12CCC(=O)C[C@@H]1CC[C@@H]1[C@@H]2CC[C@]2(C)[C@@H](O)CC[C@@H]12`, which Potency is on record?
Answer: inactive

Question: For `CN(C)C(=O)Nc1ccc(Cl)cc1`, which Potency is on record?
Answer: inactive

Question: For `CCCCN(CCCC)N=O`, which Potency is on record?
Answer: inactive

Question: With `Nn1cnnc1` as the compound, how does the Potency read?
Answer: inactive

Question: Which Potency does the source give for `CCCCCCOC(=O)c1ccccc1C(=O)OCCCCCC` here?
Answer: inactive

Question: Which Potency does the source give for `Oc1cc(Cl)ccc1Oc1ccc(Cl)cc1Cl` here?
Answer: 22.4 µM (active) and 23.9 µM (active)

Question: For `OCC(O)CO`, which Potency is on record?
Answer: inactive

Question: Which Potency does the source give for `N#CCCCl` here?
Answer: inactive

Question: Which Potency does the source give for `O=C1C=CC(=O)C=C1` here?
Answer: inactive
